Bioassay records: PubChem, National Center for Advancing Translational Sciences (NCATS)
Pf Dd2 growth: inhibitors of Plasmodium falciparum Dd2 growth; P. falciparum Dd2 growth, SYBR Green, 72 h; Potency, µM (series often up to 28.9 µM), inactives show at the highest dose activity, negative = inhibition, hits mostly inhibitors; actives 4.3% (n = 120,000); AID 1347417; active = well fitted inhibition curve with a large enough effect;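 also: plate controls were DMSO vehicle for no effect and reference drug for full effect; nearly all actives have a fitted effect of over 65% in size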
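Readout: SYBR Green fluorescence, 485 nm excitation, 535 nm emission, after ~16 h lysis at 37C. Before that, Dd2-infected red cells (2.5% hematocrit) grew 72 h with compound, 29 uM top final concentration.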
The depositor's hits bear a star; i = inactive; [ ] = dose if it differs, or a comment. The full list was thinned out, with hits kept by preference. Potency is read from the fitted curve at half-maximal effect.

SMILES | Pf Dd2 growth
Cc1ccc(NC(=O)CCC2CCN(C(=O)c3ccccc3F)CC2)cc1 | i
COC(=O)c1ccc(OCC2c3cc(OC)c(OC)cc3CCN2C(=O)c2ccc(F)cc2)cc1 (stereo not given) | 11.2µM*
CC(C)c1noc([C@@H]2C[C@H]3C(=O)NCCCCCCN(C(=O)c4ccco4)[C@H]3C2)n1 | -8.0%
CCOC(=O)c1c(C)oc2nc(C)nc(N3CCN(c4ccccc4F)CC3)c12 | 3.16µM*
COCCNC(=O)NC[C@H]1O[C@@H]2C[C@@H](CC(=O)N3CCC(F)(F)C3)O[C@@H]2[C@@H]1O | 1.4%[44.1 µM]
Cc1cccc(Cn2c(CN3CCC(C(=O)NCc4cccnc4)CC3)cc3ccccc32)c1 | i
O=C(CN1C(=O)NC2(CCOCC2)C1=O)Nc1ccc2c(c1)OCCO2 | 22.4%
COc1ccc(OC)c(CCNC(=O)c2cnn(-c3ccc(C)cc3C)c2C2CCN(C(=O)OC(C)(C)C)CC2)c1 | -12.3%
Cc1cc(/C=C(\C#N)C(=O)Nc2ccccc2)c(C)n1-c1ccc(F)cc1 | -14.6%
COc1cc(-c2nc(-c3c(C)noc3C)cc3c2cc(C)n3C)ccn1 | -5.3%[44.1 µM]
FC(F)(F)CN1C2CCC1CN(c1ccccn1)C2 | 9.0%[44.1 µM]
CC(=O)c1cccc(NC(=O)Cn2c(-c3cnccn3)nc(C)c(C)c2=O)c1 | i
COc1cccc(-c2ccc(CN3C4CCC3CN(C(=O)Nc3ccccc3F)C4)cc2)c1 | i
CC1=C(C(=O)Nc2ccc(C)cc2C)C(c2ccc(C(C)C)cc2)n2nc(C(F)(F)F)nc2N1 (stereo not given) | 12.6µM*
c1ncc(CN2CC(Oc3ccc4c(c3)OCO4)C2)s1 | i
O=C1NC(=NC2CCCCC2)C2(CCN(Cc3ccccc3)C2)N1c1cc(F)cc(F)c1 (stereo not given) | 1.78µM*
CCc1nc(-c2c3n(c(=O)n(CC(=O)Nc4cccc(C)c4C)c2=O)CCCC3)no1 | -13.6%
CCn1ccc(C(=O)N2CCCC(c3noc(COc4ccccc4)n3)C2)n1 (stereo not given) | -76.5%
COc1ccc(-c2nc(CSc3nncn4c3cc3occc34)c(C)o2)cc1 | 10µM*
CC(=O)Nc1ccc(CN2CCn3c(nnc3-c3ccc(Cl)cc3)C2)cc1 | -12.7%
COc1ccc(-c2noc([C@@H](C)NC(=O)c3ccc4c(c3)OCO4)c2C(=O)O)cc1 | 0.3%[44.1 µM]
COc1ccc(-c2cc3c(=O)n(CCNC(=O)Cc4ccsc4)ccn3n2)cc1 | -17.1%
COc1ccc(C2CC(=O)N(Cc3ccc(F)cc3)c3ccccc3S2)cc1 (stereo not given) | i
Cc1cccc(N(C)c2nc3ccc(C)cc3n3cnnc23)c1 | 11.3%
COc1ccccc1CC(=O)NCC1CCN(c2cnn(C)c(=O)c2)C1 (stereo not given) | -8.2%
SMILES | Pf Dd2 growth
CC(=O)Nc1ccc(NC(=O)CC2Sc3ccccc3NC2=O)cc1 (stereo not given) | 16.0%
COC(=O)c1c(NC(=O)COc2ccc(OC)cc2)sc2c1CCC(C)C2 (stereo not given) | -0.7%
COCCc1noc(C2Cc3ccccc3N2C(=O)Nc2ccc(OC)c(OC)c2)n1 (stereo not given) | 57.4%[5.79 µM]
CCCCCn1c(=N)n(CC(O)COc2cccc(C)c2)c2ccccc21 (stereo not given) | 1µM*
COCCn1ncc(N2CCC(NC(=O)c3ccc(C)cc3C)CC2)cc1=O | i
COc1ccccc1NC(=O)N1CC(C(=O)NCC2CC2)CC(c2ccccc2)C1 (stereo not given) | i
CCN(CC)C(=O)[C@@H](C)C1CC[C@@]2(C)CC[C@H](NC(=O)c3ccc(OC)cc3)[C@@H](C)[C@@H]2[C@H]1O (stereo not given in full) | -7.0%
CCC(NC(=O)c1ccc2nc(-c3ccc(F)cc3)cn2c1)c1ncc(C)[nH]1 (stereo not given) | 7.94µM*
O=C(c1cn2c(n1)CN(C(=O)c1ccccc1F)CC2)N1CCOCC1 | 19.8%
CC(C)CCNC(=O)c1cnc2c(c1)N([S+](=O)([O-])c1cccnc1)CCC2 | -14.6%[44.1 µM]
CN1CC2(CCCN(Cc3cc(F)ccc3-n3cccn3)C2)OC1=O (stereo not given) | -6.6%
CCc1nc(CN2CCC(N3CCCC(C(=O)NCc4ccccn4)C3)CC2)no1 (stereo not given) | -3.4%
COCCn1nc2n(c1=O)CCN(S(=O)(=O)c1ccc3c(c1)CCC3)CC2 | 4.2%
COc1ccc(S(=O)(=O)NC[C@H]2COCc3nc4ccc(C)cc4n32)cc1 | -28.7%[44.1 µM]
CC(C)N1CCC(N2CCCC(N3CCN(c4cccc(C(F)(F)F)c4)CC3)C2)CC1 (stereo not given) | 14.1µM*
CCOC(=O)Cc1ccc(NC(=O)NCc2cccn2Cc2ccccc2)cc1 | -28.3%
CCOc1ccccc1CNC(=O)CSc1nnc(C)c2c(C)n(-c3ccccc3)nc12 | -4.4%
CCN1C(=O)C2(CCN(S(=O)(=O)c3ccc(C)c(Cl)c3)CC2)c2ccccc21 | i
CC1(C)[C@H](Cc2cc(COc3ccccc3)on2)C[C@@H]1NC(=O)Cc1ccccc1 | -17.7%[44.1 µM]
CN(C)c1ccc(NC(=O)CCn2ccn3nc4c(c3c2=O)CCCC4)cc1 | 3.98µM*
COCc1cc(C[C@@H]2CC[C@H](O)[C@@H](CN(C(=O)Nc3ccccc3)C(=O)Nc3ccccc3)O2)no1 | -16.4%
COC(=O)[C@@H]1Cc2ncn(C(C)C)c2CN1C(=O)c1ccc(OC)cc1 | 5.4%[44.1 µM]
COc1ccc(CN2CC[C@H](c3nnc(-c4ccco4)o3)C2)cc1 | i
COc1cccc(-c2ccccc2NC(=O)C2CCN(Cc3ccc(F)cc3)CC2)c1 | 7.94µM*
Cn1nnnc1SCCCNCc1cc(Br)ccc1OCc1ccccc1F | 7.94µM*
SMILES | Pf Dd2 growth
COC(=O)c1ccc2c(c1)N(CC(=O)Nc1ccc(OC)c(Cl)c1)C(=O)c1ccccc1S2 | i
CC(C)C(=O)N1Cc2ccccc2CC2(CCCN2C)C1 (stereo not given) | 10µM*
COc1cccc(CC(=O)N2CCN(c3cc(C(F)(F)F)ncn3)CC2)c1 | i
CCS(=O)(=O)c1ncc(N(Cc2ccccc2)Cc2ccco2)c(C(=O)Nc2ccc(C)c(C)c2)n1 | 5.01µM*
CCN(CC)C(=O)N1CC(Oc2ccc(-c3noc(COC)n3)cc2)C1 | -4.6%
CN(C)c1cccc(-c2cnc(Nc3ccc4c(c3)OCCO4)c3c2CCO3)c1 | -28.5%[44.1 µM]
CCOC(=O)C1=C(C)N=C2SC=C(CC(=O)NCC3CCCO3)N2C1c1ccc(Cl)cc1 (stereo not given) | 2.24µM*
COc1ccc(NC(=O)c2cc3c(N4CCSCC4)nc(C)cn3n2)cc1F | 27.6%
CCn1ncc(N2CCC(NC(=O)c3cccc(OC)c3)CC2)cc1=O | -16.9%
Cc1cc(C(=O)N2CCCC(CCc3c(F)cccc3F)C2)no1 (stereo not given) | i
O=S(=O)(c1cccnc1)N1CCC(c2nc(C3CC3)no2)C1 (stereo not given) | 38.1%
CCCCc1nn(CC(=O)N2CCC(c3ccccc3)CC2)c(=O)n1CC | -8.1%
O=C1NCCOCCN(C(=O)c2nccc3ccccc23)[C@H]2CCC[C@@H]12 | 20.9%
CC[C@@H]1[C@@H](NC(=O)Cc2csc(C(C)=O)c2)[C@@H]2CCO[C@H]12 | -1.9%
CN(CC1CCOC1)S(=O)(=O)c1ccc(F)cc1 (stereo not given) | 50.5%[5.79 µM]
CCCN(CCC)C(=O)CSc1c2c(nc3ccc(Cl)cc13)CCCC2 | i
COc1ccc2c(CNCc3ccc(C)o3)c(C(=O)O)n(Cc3ccccc3)c2c1 | -15.9%
CCOC(=O)N1CCc2c(sc(NCc3ccc(N(CC)CC)cc3)c2C(=O)Nc2cc(OC)ccc2OC)C1 | 7.94µM*
CCC(=O)C1=C(c2ccc(OC)c(OC)c2)N(C(=O)CC)n2c(CC)nnc2S1 | 1.41µM*
COc1cccc(-c2nc3c([nH]2)CN(C(=O)CCn2cnnn2)CC3)c1 | -16.5%
CCc1nc2c(c(-c3ccc(OC)cc3)n1)CN(C(=O)c1ccc(OC)cc1)CC2 | -15.0%
